The values below come from PubChem BioAssay (EPA / NIEHS).

The nature of test [1]: ACEA_AR_agonist_AUC_viability: ACEA Biosciences xCELLigence Real-Time Cell Analysis on Androgen Receptor Agonism for Viability (AID 2283775).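 For AC50: viability read 80 hours after compound addition.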 In outline:
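22Rv1 cells; impedance growth kinetics; 8-pt 1:4 dilutions from 100 uM top final, ≤0.5% DMSO; n = 2; 80 h read; AUC viability, loss-of-signal vs DMSO.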

Test [2] can be described thus: ACEA_AR_antagonist_AUC_viability: ACEA Biosciences xCELLigence Real-Time Cell Analysis on Androgen Receptor Antagonism for Viability (AID 2283776).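 Note: 22Rv1 human prostate cancer cells growing on impedance electrode plates; hits lower the growth signal relative to DMSO meaning cytotoxicity.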 Put shortly:
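Real-time electrical impedance tracks 22Rv1 proliferation after continuous compound exposure (top 100 uM final, 1:4 steps, 8 concentrations). The 80 h area-under-curve serves as the cytotoxicity readout relative to DMSO.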

Test [3] deals with frog Estrogen Receptor (ESR1), gene 398734. Kind of test: ATG_frER1_XSP1: Attagene TRANS-FACTORIAL Multi-Species (XSP1) HepG2 Assay for frog Estrogen Receptor (ESR1) (AID 2283777). Put shortly:
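After transient transfection and 24 h compound treatment, total RNA from HepG2 cells was reverse-transcribed, amplified, FAM-labeled and resolved by capillary electrophoresis. Signal increases were fitted against DMSO controls.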

Test [4] relates to zebrafish Estrogen Receptor (ESR2A), gene 317734. The test can be described thus: ATG_zfER2a_XSP1: Attagene TRANS-FACTORIAL Multi-Species (XSP1) HepG2 Assay for zebrafish Estrogen Receptor (ESR2A) (AID 2283778). In outline: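 Gain-of-signal reporter transcription readout from GAL4-UAS units in transiently transfected HepG2 cells, 24 h exposure, 3 nM 6-alpha-fluorotestosterone co-present. Detection by RT-PCR with capillary electrophoresis fluorescence.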

For test [5], the target named is chicken Estrogen Receptor (ESR1), ESR1 (gene 396099) (UniProt P06212). Kind of test: ATG_chERa_XSP1: Attagene TRANS-FACTORIAL Multi-Species (XSP1) HepG2 Assay for chicken Estrogen Receptor (ESR1) (AID 2283779). In outline: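 Gain-of-signal reporter transcription, relative to DMSO, was scored in transiently transfected HepG2 cells after a 24 h dose. Fluorescence intensity of amplified, digested reporter cDNA fragments served as the endpoint.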

Test [6] concerns turtle Estrogen Receptor (ESR1), gene 101933533. Kind of test: ATG_trERa_XSP1: Attagene TRANS-FACTORIAL Multi-Species (XSP1) HepG2 Assay for turtle Estrogen Receptor (ESR1) (AID 2283781). Put shortly:
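Cell-based chimeric NR-Gal4 transactivation; HepG2; 24 h dosing; mRNA reporter detected by RT-PCR and capillary electrophoresis fluorescence.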

A short description of test [7]: ACEA_ER_AUC_viability: ACEA Biosciences xCELLigence Real-Time Cell Analysis on Estrogen Receptor Agonism for Viability (AID 2283782).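 Note: hit means loss of impedance signal meaning reduced cell growth or viability.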 In outline: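 Continuous-exposure impedance cell analysis uses T-47D cells in charcoal-stripped serum, eight 1:4 dilutions topping at 100 uM final, biological duplicate. Area under the growth curve at 80 h is fitted against DMSO baseline.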

Test [8] concerns the target AR (gene 367) (UniProt P10275). The test can be described thus: ACEA_AR_agonist_80hr: ACEA Biosciences xCELLigence Real-Time Cell Analysis on Androgen Receptor Agonism for Proliferation (AID 2283783).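 Note: hits increase impedance growth signal above DMSO baseline.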 Put shortly: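 Real-time cell-growth kinetics were recorded by electrode impedance in 22Rv1 cells exposed to test chemicals up to 100 uM final; the 80 h timepoint served as the readout, fitted upward relative to DMSO controls, in biological duplicate.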

The nature of test [9]: STM_H9_NormalizedViability: Cytotoxicity Assessment at 120 hours in the Stemina devTOX quickPredict H9 human embryonic stem cell (hESC)-based Assay (AID 2283784). In outline: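 Viability endpoint: background-corrected CellTiter-Fluor RFU expressed relative to the 0.1% DMSO mean on each plate. Undifferentiated H9 cells were treated with daily re-dosing and media change, and loss of signal was fitted.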

Test [10] concerns the target AR (gene 367) (UniProt P10275). The test can be described thus: ACEA_AR_antagonist_80hr: ACEA Biosciences xCELLigence Real-Time Cell Analysis on Androgen Receptor Antagonism for Proliferation (AID 2283787).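 Note: 22Rv1 human prostate cancer cells with growth followed by electrical impedance; hits lower the impedance growth signal relative to DMSO.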 In outline:
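Using 22Rv1 cells held in assay medium, we dosed compounds (100 uM maximum final, 1:4 serial, eight points, 0.5% DMSO at top) and recorded cell-electrode impedance; the 80 hr timepoint was analyzed against DMSO.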

For test [11], the target named is Estrogen receptor beta (Homo sapiens) (UniProt Q92731). Kind of test: ATG_hERb_XSP1: Attagene TRANS-FACTORIAL Multi-Species (XSP1) HepG2 Assay for human Estrogen Receptor (ESR2) (AID 2283788). In outline: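 Multiplexed trans-activation in transfected HepG2: ERβ-Gal4 reporter transcripts after 24 h treatment, detected by RT-PCR plus capillary electrophoresis.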

Test [12] can be described thus: ATG_M_06_XSP1: Attagene TRANS-FACTORIAL Multi-Species (XSP1) HepG2 Assay for M06 Transcription Factor (Internal Marker) (AID 2283790). In outline:
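This background-control readout tracks M06 reporter mRNA, measured by RT-PCR and capillary electrophoresis. HepG2 cells transiently carrying the GAL4-UAS reporter panel were dosed for 24 h with 3 nM 6-alpha-fluorotestosterone added for partial AR stimulation; increases were scored relative to DMSO.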

The nature of test [13]: ATG_M_61_XSP1: Attagene TRANS-FACTORIAL Multi-Species (XSP1) HepG2 Assay for M61 Transcription Factor (Internal Marker) (AID 2283797). Put shortly:
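Background-control readout: reporter transcripts measured by RT-PCR and capillary electrophoresis 24 h after dosing transiently transfected HepG2 multi-reporter cells, with 3 nM 6-alpha-fluorotestosterone present. Fitted in the positive direction relative to DMSO.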

Test [14] deals with zebrafish Peroxisome Proliferator-activated Receptor gamma (PPARg), gene 557037. Kind of test: ATG_zfPPARg_XSP1: Attagene TRANS-FACTORIAL Multi-Species (XSP1) HepG2 Assay for zebrafish Peroxisome Proliferator-activated Receptor gamma (PPARg) (AID 2283801). Put shortly:
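Trans-activation readout of chimeric zebrafish PPARg–GAL4 in transiently transfected human HepG2 cells, 24 h chemical exposure (medium includes 3 nM 6-alpha-fluorotestosterone). Reporter transcripts measured by RT-PCR and capillary electrophoresis, fitted as gain over DMSO.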

Test [15] addresses Estrogen receptor (Homo sapiens) (UniProt P03372). Kind of test: ATG_hERa_XSP1: Attagene TRANS-FACTORIAL Multi-Species (XSP1) HepG2 Assay for human Estrogen Receptor (ESR1) (AID 2283780). Put shortly:
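Reporter transcripts from multiplexed GAL4-UAS units driven by NR-Gal4 chimeras in transiently transfected HepG2 were measured by RT-PCR with capillary electrophoresis 24 h post-dose, with 3 nM 6-alpha-fluorotestosterone present; gain-of-signal relative to DMSO.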

Test [16] is described as follows: ATG_M_19_XSP1: Attagene TRANS-FACTORIAL Multi-Species (XSP1) HepG2 Assay for M19 Transcription Factor (Internal Marker) (AID 2283798). In outline:
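Readout is reporter mRNA induction quantified via RT-PCR, 6-FAM labeling, HpaI digestion and capillary electrophoresis, fitted in the positive direction versus DMSO baseline. Transfected HepG2 cells exposed 24 h, medium including 3 nM 6-alpha-fluorotestosterone.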

The target in test [17] is Peroxisome proliferator-activated receptor gamma (Homo sapiens) (UniProt P37231). Kind of test: ATG_hPPARg_XSP1: Attagene TRANS-FACTORIAL Multi-Species (XSP1) HepG2 Assay for human Peroxisome Proliferator-activated Receptor gamma (PPARg) (AID 2283800). In outline:
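Reporter mRNA induction, measured by RT-PCR with capillary electrophoresis 24 h after dosing, scored as gain over DMSO. Transfected HepG2 cells express exogenous NR-Gal4 chimeras driving GAL4-UAS reporters; medium includes 3 nM 6-alpha-fluorotestosterone.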

Test [18] can be described thus: ATG_M_32_XSP1: Attagene TRANS-FACTORIAL Multi-Species (XSP1) HepG2 Assay for M32 Transcription Factor (Internal Marker) (AID 2283799). Put shortly: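 Reporter transcripts from the M32 internal-control unit measured by RT-PCR, FAM labelling, HpaI digestion and capillary electrophoresis after 24 h compound exposure of transfected HepG2, 3 nM 6-alpha-fluorotestosterone included; DMSO baseline, positive-direction fit.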

Inconclusive results are not listed. Activity calls are given as the source filed them. Rule for the calls: active = hit-call score of the fitted dose curve at least 0.9, where 1 is the maximum; inconclusive = response in the unintended direction; inactive = score below 0.9.

The AC50 is the concentration giving half of the maximal activity seen.

Sequence of Peroxisome proliferator-activated receptor gamma (Homo sapiens) (P37231 whole entry, looked up, the tested form may be a part): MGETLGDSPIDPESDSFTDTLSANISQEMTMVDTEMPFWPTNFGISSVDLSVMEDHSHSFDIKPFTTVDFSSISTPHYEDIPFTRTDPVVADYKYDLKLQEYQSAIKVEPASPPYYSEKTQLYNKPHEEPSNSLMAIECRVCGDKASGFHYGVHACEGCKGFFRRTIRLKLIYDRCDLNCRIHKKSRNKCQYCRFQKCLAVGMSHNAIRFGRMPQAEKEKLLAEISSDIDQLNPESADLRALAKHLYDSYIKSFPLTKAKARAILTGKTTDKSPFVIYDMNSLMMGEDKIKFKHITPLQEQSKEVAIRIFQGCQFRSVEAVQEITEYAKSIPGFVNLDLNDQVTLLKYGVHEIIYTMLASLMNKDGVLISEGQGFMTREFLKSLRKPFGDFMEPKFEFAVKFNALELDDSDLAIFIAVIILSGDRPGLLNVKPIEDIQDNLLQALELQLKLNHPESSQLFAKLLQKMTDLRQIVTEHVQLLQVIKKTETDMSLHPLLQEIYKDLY
Sequence of chicken Estrogen Receptor (ESR1), ESR1 (gene 396099) (P06212 whole entry, looked up, the tested form may be a part): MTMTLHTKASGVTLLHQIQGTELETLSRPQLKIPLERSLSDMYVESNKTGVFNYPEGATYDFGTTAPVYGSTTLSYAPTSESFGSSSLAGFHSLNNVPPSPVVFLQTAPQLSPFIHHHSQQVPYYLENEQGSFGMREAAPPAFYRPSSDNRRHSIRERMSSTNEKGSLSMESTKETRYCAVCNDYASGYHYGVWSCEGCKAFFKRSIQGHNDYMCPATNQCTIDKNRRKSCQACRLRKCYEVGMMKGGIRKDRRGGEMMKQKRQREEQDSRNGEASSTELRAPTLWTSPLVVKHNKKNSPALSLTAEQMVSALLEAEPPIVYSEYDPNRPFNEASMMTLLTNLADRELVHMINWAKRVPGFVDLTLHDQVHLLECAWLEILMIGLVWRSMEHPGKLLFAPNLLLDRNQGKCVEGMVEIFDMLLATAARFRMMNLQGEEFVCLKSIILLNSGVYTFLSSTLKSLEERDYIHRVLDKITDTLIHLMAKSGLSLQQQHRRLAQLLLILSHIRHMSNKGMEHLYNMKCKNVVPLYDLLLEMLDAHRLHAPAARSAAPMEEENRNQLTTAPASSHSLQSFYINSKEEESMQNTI
Sequence of Estrogen receptor beta (Homo sapiens) (Q92731 whole entry, looked up, the tested form may be a part): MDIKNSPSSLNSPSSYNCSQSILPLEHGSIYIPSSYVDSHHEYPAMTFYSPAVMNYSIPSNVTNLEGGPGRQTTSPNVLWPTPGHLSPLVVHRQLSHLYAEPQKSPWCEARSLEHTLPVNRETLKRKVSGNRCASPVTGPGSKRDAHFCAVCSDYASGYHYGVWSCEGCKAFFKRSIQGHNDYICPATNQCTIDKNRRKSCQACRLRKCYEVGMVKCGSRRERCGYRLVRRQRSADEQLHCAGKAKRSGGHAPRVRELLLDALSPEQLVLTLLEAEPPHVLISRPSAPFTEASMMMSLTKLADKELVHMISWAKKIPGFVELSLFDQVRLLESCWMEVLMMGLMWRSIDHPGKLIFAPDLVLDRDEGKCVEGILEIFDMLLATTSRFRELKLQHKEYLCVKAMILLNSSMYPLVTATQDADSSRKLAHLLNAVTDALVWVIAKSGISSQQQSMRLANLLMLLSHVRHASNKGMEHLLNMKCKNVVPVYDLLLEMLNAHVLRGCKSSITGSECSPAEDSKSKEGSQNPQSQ
Sequence of AR (gene 367) (P10275 whole entry, looked up): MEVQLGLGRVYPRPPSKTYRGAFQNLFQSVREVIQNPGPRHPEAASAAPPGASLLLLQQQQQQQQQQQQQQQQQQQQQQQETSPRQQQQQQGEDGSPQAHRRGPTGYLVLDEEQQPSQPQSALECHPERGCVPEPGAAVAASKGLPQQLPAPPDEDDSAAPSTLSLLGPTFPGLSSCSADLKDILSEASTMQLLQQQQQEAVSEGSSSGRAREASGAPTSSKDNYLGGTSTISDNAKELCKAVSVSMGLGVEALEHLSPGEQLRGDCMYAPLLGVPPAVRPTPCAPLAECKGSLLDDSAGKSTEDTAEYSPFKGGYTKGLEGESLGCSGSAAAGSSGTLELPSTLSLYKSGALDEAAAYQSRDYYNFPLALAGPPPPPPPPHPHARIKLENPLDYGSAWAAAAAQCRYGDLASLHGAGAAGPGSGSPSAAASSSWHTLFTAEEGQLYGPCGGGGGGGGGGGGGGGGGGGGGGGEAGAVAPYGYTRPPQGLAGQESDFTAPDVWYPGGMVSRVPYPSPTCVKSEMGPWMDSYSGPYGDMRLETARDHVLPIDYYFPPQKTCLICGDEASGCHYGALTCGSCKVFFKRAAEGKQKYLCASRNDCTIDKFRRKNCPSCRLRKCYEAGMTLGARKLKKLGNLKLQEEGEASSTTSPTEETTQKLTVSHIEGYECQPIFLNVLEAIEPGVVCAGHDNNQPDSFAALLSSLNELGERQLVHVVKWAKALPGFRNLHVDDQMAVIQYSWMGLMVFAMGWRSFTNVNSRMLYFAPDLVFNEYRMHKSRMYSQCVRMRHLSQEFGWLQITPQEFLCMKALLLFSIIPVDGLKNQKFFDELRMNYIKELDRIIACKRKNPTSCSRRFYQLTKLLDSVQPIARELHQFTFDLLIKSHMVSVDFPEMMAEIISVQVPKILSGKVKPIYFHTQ
Sequence of Estrogen receptor (Homo sapiens) (P03372 whole entry, looked up, the tested form may be a part): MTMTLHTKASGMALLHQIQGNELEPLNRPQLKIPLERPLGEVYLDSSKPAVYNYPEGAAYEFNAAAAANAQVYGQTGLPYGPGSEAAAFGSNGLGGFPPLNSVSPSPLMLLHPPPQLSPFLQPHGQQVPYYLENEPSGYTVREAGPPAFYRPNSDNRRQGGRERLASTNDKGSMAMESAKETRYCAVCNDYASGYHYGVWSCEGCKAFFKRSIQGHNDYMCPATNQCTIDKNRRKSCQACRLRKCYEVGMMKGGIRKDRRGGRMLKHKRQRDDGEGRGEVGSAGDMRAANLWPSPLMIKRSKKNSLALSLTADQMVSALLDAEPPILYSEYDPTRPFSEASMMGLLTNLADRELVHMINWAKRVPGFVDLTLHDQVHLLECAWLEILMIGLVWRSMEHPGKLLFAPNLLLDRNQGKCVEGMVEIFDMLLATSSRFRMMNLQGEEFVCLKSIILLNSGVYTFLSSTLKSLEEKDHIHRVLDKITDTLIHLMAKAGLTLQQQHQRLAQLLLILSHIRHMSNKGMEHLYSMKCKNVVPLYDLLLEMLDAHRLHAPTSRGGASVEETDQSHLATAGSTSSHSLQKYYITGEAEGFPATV

Regarding `Oc1ccc(Cl)cc1Cc1ccccc1`, the AC50 in test [1] was 18.2 µM (active); in [2] it was 13.8 µM (active); in [3] it was 2.63 µM (active); in [6] it was 2.74 µM (active); in test [7], 18.3 µM (active) [middle of 9 runs]; in test [10], 11.2 µM (active). Besides, the call in [4], in test [5], in test [8], in test [9], in test [11] and in test [12] was inactive. Also, the outcome in test [13] and in [14] was inactive.

As for `O=S1OCC2C(CO1)C1(Cl)C(Cl)=C(Cl)C2(Cl)C1(Cl)Cl` (stereo unspecified), the AC50 is 23.1 µM (active) in test [1]; 17.2 µM (active) in test [2]; 1.98 µM (active) in test [15]; 1.98 µM (active) in test [6]; 71.8 µM (active) in [7]; 78.4 µM (active) in [9]. Further, the AC50 in test [10] is 9.11 µM (active). Moreover, the compound was classed as inactive in test [3], in test [5], in test [8], in test [12], in [13] and in [16]. For the same compound, the compound was called inactive in test [17].

On to `CNC(=O)Oc1cccc(N=CN(C)C)c1`, for which the result in [1] and in [2] was inactive. The AC50 in [7] is 50.5 µM (active).

In the case of `CC1(C)C(C=C(Cl)Cl)C1C(=O)OC(C#N)c1ccc(F)c(Oc2ccccc2)c1` (stereo unspecified), the AC50 in test [1] is 67.2 µM (active); in [2], 30.1 µM (active); in [3], 13.9 µM (active); in test [5], 27.5 µM (active); in test [6], 27.5 µM (active); in test [7], 74.3 µM (active). In test [17], the AC50 was 11.1 µM (active). Also, the call in [4], in test [15], in test [11], in test [12], in [13] and in [14] was inactive.

Consider `CCCN(CCOc1c(Cl)cc(Cl)cc1Cl)C(=O)n1ccnc1`, for which the AC50 in test [1] is 37.3 µM (active); in [2] it was 57.1 µM (active); in [7], 74.9 µM (active); in test [17], 33.4 µM (active). Moreover, the result in test [5], in [11], in test [16], in test [18] and in test [14] was inactive.

Turning to `CCc1ccc(C(=O)NN(C(=O)c2cc(C)cc(C)c2)C(C)(C)C)cc1`, the AC50 in test [1] and in [2] was 50 µM (active) in each case. Further, the result in [7] was inactive.
